Shown are actives, neighbours in structure and some others; about 28% of the full set was active somewhere.
CYP2C19 activ – cytochrome P450 2C19 (human) activation | 96,000 tested, under 10 active | recombinant CYP2C19, luciferin-H EGE luminescence; stronger effect = higher value; 0 = fully inhibited enzyme, 1 = untreated enzyme | activation factor at 5 µM;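 active = activation factor of at least 2 at 5 µM in the primary screen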;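 also: 0 = wells with 2.5 mM tranylcypromine and 1 = vehicle-only wells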
CD11b adhes enh – CD11b/CD18-fibrinogen binding enhancement | K562 CD11b/CD18 adhesion to fibrinogen, ATPlite luminescence | P05107+P11215 | AID 1499 | hit rate 0.07% among 93,000 | activation, % at 10 µM;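 active = 10 µM primary screen giving 50% or more activity, confirmed by 40% or more on retest at that dose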
Target sequence (P05107 whole entry, looked up, other chains not shown): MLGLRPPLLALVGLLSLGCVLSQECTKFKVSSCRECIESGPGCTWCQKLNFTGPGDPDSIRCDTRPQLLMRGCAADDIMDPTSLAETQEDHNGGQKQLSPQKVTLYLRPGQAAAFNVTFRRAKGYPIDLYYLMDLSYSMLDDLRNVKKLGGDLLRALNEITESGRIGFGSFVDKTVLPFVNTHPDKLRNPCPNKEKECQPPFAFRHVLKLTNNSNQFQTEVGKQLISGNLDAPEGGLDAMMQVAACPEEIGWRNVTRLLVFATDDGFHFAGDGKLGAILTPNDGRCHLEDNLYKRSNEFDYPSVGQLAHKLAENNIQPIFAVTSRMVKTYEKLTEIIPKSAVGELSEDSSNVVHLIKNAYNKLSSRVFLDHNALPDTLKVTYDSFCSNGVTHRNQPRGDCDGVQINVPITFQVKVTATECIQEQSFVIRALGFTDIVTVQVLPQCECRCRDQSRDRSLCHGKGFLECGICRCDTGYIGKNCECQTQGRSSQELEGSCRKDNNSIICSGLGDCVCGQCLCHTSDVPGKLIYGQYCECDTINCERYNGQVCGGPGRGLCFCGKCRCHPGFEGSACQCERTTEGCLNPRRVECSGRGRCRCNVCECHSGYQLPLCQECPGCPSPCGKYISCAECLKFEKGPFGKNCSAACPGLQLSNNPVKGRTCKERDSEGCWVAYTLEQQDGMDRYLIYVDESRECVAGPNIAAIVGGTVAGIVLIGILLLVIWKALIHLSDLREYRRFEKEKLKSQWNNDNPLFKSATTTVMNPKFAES
CYP2C19 inhib – inhibitors of human CYP2C19. inhibition, % at 5 µM. hit rate 21% among 96,000. P33261. CYP2C19 Supersomes, luciferin-H EGE luminescence, 30 min. AID 778;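 active = CYP2C19 inhibition above a set limit at 5 µM in the primary screen, cut at about 50% in these data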;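 also: plate controls were negative control wells for no effect and 2.5 mM tranylcypromine positive control for full effect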
CYP2C9 inhib – human CYP2C9 inhibition. CYP2C9 Supersomes, luciferin-H conversion, luminescence. hit rate 20% among 96,000. P11712. inhibition, % at 5 µM;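 active = blocking of liver enzyme CYP2C9 beyond about 50% at 5 µM, limit read from the data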
CYP2C9 act – CYP2C9 (human) activation; AID 1024; hit rate 1.4% among 96,000; activation factor at 5 µM; recombinant CYP2C9, luciferin-H conversion, luminescence; stronger effect = higher value; factor 1 = untreated enzyme, 0 = blocked;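 active = activation factor of 2 or more for CYP2C9 at a 5 µM dose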;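 also: 0 = sulfaphenazole-blocked wells and 1 = vehicle-only wells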
Mac1 fbg inh – inhibitors of human CD11b/CD18 binding to fibrinogen | inhibition, % at 10 µM | AID 1497 | hit rate 0.54% among 93,000 | K562 CD11b/CD18 adhesion to fibrinogen, ATPlite luminescence; Mn2+ added to activate the integrin | P05107+P11215;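 active = primary inhibition of 50% or more at 10 µM, then 40% or more on retest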
Active calls of the source: *; . = no result given.

SMILES	CYP2C19 activ	CD11b adhes enh	CYP2C19 inhib	CYP2C9 inhib	CYP2C9 act	Mac1 fbg inh
CN(C)c1nc(-c2ccccc2)c2cnn(Cc3ccccc3)c2n1	0.3	4.2	66.8*	35.0	0.7	7.4
O=C(Nc1ccccc1Br)C1CCC(=O)N1Cc1ccccc1Cl (configuration not stated)	0.8	-0.6	22.2	44.7	0.6	1.2
COc1ccccc1C1/C(=C(/O)c2ccccc2)C(=O)C(=O)N1CC(C)C (configuration not stated)	1.1	-0.7	-10.0	58.8*	0.4	6.3
Nc1nc2n(c1C(=O)c1ccccc1)CCC2	0.9	1.7	11.9	-15.8	1.2	-10.6
N#Cc1nc(-c2cccs2)oc1N1CCOCC1	0.6	-2.4	37.1	7.1	0.9	-18.9
O=C(Nc1cccc(Cl)c1)OCc1cncs1	0	-0.2	99.2*	87.3*	0.1	-1.2
O=c1[nH]nc(Sc2ncnc3sccc23)n1CCc1ccccc1	0.2	-3.9	80.3*	24.9	0.8	0.6
Cc1cc2ccccc2n1CCNC(=O)C(C)Oc1ccccc1 (configuration not stated)	0	-1.1	100.4*	87.2*	0.1	15.7
CCCn1nc(C(=O)N2CCc3ccccc3C2)c2ccccc2c1=O	0.7	1.6	32.9	37.8	0.6	-12.4
COc1c(OC(C)=O)ccc(/C=C/c2ccc3ccccc3n2)c1[N+](=O)[O-]	0.1	-7.1	88.6*	27.4	0.7	88.4
Cc1ccc(CNC(=O)c2cn(C3CCCCC3)c(=O)c3c2c2ccccc2n3C)o1	0.8	6.8	24.5	39.4	0.6	-11.0
CCOc1ccc(-n2cc(C(=O)Nc3cccc(Cl)c3)c3cc(OC)c(OC)cc3c2=O)cc1	0.6	16.3	36.3	59.4*	0.4	-26.5
COc1ccc(OC)c(N2C(=O)C(Cl)=C(N3CCOCC3)C2=O)c1	0.4	-1.3	59.5*	21.8	0.8	-0.3
CN(CCNC(=O)CN1CCN(Cc2ccccc2Cl)C1=O)Cc1ccccc1	0.6	1.4	40.3	28.6	0.7	8.5
CCCN(CCC)C(=O)Cn1c2ccccc2c2nc(=O)cc(C)n21	1	-0.4	3.5	-8.8	1.1	2.7
O=C(CCNS(=O)(=O)c1cccc2nsnc12)N1CC(=O)N(CCc2ccccc2)C(=O)C1	0.9	-2.9	12.4	3.9	1	15.2
CCc1cc2c(SCC(=O)O)ncnc2s1	1.2	-3.2	-16.5	-16.9	1.2	8.6
N#Cc1c(NC(=O)c2ccccc2Cl)n(Cc2ccccc2)c2nc3ccccc3nc12	.	-5.8	.	.	.	100.0*
COc1cc(Cl)c(S(=O)(=O)N2CCOCC2)cc1Cl	0.7	5.1	29.1	-169.6	2.7*	5.4
O=S(=O)(NCCc1cn2ccccc2n1)c1ccc2c(c1)OCCO2	0.3	-3.6	69.6*	-18.4	1.2	0.9
CCOC(=O)N1CCN(C(=O)/C(=C/c2ccc(OC)cc2)NC(=O)c2ccccc2)CC1	0.3	-0.3	71.8*	76.8*	0.2	-10.3
COCCn1c(SCC(=O)Nc2cc(C)on2)nnc1-c1c[nH]c2ccccc12	0.5	2.4	54.6*	74.9*	0.3	-7.4
COc1ccc(NC(=O)CSc2nc(NS(=O)(=O)c3ccccc3)cc(=O)[nH]2)cc1	1	0.7	1.3	17.0	0.8	-5.0
COC(=O)[C@H](CCSC)NC(=O)Nc1ccc(OC)cc1OC	0.9	0.5	14.9	-24.3	1.2	-1.7
Cc1ccnc(N2C(=O)c3ccccc3C2O)c1 (configuration not stated)	0.5	-4.0	50.0*	14.4	0.9	-0.3
SMILES	CYP2C19 activ	CD11b adhes enh	CYP2C19 inhib	CYP2C9 inhib	CYP2C9 act	Mac1 fbg inh
O=C(CSc1ccc2ccccc2c1)Nc1ncccn1	.	2.9	.	.	.	7.1
Cc1ccc2cc(C(c3nnnn3C(C)(C)C)N3CCCC3)c(=O)[nH]c2c1C (configuration not stated)	0.8	0.3	18.1	30.1	0.7	9.4
O=C(O)C1CC=CCC1C(=O)Nc1ccccc1Cl (configuration not stated)	1.1	-3.3	-10.3	-4.9	1	3.7
COc1ccc(N(Cc2cc3ccc(C)cc3[nH]c2=O)C(=O)c2ccco2)cc1	1.2	-4.0	-24.9	-19.9	1.2	-13.8
Cc1cccc(NC(=O)CSc2ncnc3c2oc2ccccc23)c1	0.6	3.7	37.6	62.7*	0.4	4.3
CCOC(=O)CSC1=C(C#N)C(c2ccccc2OCC)C(C#N)C(=O)N1 (configuration not stated)	0.2	3.2	82.6*	77.6*	0.2	18.8
